Many of the other results were omitted from the sample, so hits are more common in it than they were.
NS1 inh – blocks influenza NS1 protein function | Potency, µM (doses to about 46.1 µM) | hit rate 0.4% among 270,000 | AID 2326; calls by dose curve; note: actives are rising curves; nearly all actives have a fitted effect of over 50% in size
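Recovery from NS1-induced slow growth read by OD600 in budding yeast switched to galactose assay medium (pH 6.0, -URA) at 1:100 dilution. Compound 23 nl per well; the matching strain lacking NS1 serves as control.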
SARS PLpro yeast – inhibitors of SARS-CoV papain-like protease in yeast | Potency, µM (series often up to 32.9 µM), actives largely listed as activators | S. cerevisiae expressing SARS-CoV PLpro, growth rescue | hit rate 0.19% among 330,000; calls by dose curve; note: nearly all actives have a fitted effect of over 55% in size
Tb PYK inh – blocks Trypanosoma brucei pyruvate kinase; Q57TT1; hit rate 0.12% among 410,000; AID 624173; TbPYK enzyme, Kinase-Glo Plus ATP luminescence, 45 min; Potency, µM (doses to about 76.8 µM), most hits filed as inhibitors; note: nearly all actives have a fitted effect of over 50% in size
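Quantitative HTS: titrated library compounds versus trypanosomal pyruvate kinase in TEA buffer (pH 7.2) containing KCl, MgCl2, BSA and Tween-20. Reactions were initiated with ADP, 130 uM final. Kinase-Glo Plus luminescence was read after 45 min at RT.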
LmPK inhibitor – inhibitors of Leishmania mexicana pyruvate kinase | Q27686 | purified LmPK, Kinase-Glo ATP luminescence, 1 h | Potency, µM (highest dose often 57.5 µM), usual class: inhibitors | hit rate 0.37% among 290,000
Target sequence (Q27686 whole entry, looked up): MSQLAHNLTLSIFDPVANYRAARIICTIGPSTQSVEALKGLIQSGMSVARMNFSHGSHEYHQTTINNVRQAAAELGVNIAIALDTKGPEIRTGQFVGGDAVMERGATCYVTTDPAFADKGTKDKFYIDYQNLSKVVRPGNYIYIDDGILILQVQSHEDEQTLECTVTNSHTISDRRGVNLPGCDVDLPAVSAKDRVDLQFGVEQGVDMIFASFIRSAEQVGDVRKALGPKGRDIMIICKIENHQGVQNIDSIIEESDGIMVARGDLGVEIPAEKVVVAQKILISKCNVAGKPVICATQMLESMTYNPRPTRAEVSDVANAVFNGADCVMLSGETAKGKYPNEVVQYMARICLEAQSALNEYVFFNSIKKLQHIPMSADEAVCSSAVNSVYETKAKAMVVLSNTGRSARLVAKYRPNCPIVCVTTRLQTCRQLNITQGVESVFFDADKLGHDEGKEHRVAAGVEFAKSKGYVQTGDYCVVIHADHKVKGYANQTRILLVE
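In 50 mM imidazole pH 7.2 with 7 mM MgCl2, LmPK (0.1 nM) turned over PEP (0.5 mM) and ADP (0.1 mM) for 1 h at room temperature. Luciferase read-out of ATP.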
Cycloheximide cs – affects cycloheximide protein synthesis inhibition readout, counter-screen | cell reporter, cycloheximide protein synthesis inhibition counterscreen | max response, % | hit rate 12% among 300,000 | AID 2314; in the data active = max response mostly above about 13%, no sharp cut-off; inactive = mostly below about 14%; note: read at 38.3 µM for the half of the compounds with a filed dose
Shiga inhibitor – Shiga toxin inhibition; inhibition, % at 38.7 µM; Vero cells, Shiga toxin protein synthesis inhibition reporter; hit rate 9.2% among 290,000; AID 2315; in the data active = inhibition mostly above about 28%, no sharp cut-off; inactive = mostly below about 43%
Large screens that a line does not name were inactive. Unless noted, calls come from the whole dose curve; as a rule, active = well fitted curve in the direction sought with a large enough effect; inconclusive = small, poorly fitted or top-dose-only effect, or another doubt; inactive = no such curve, though single readings can be large; an effect the other way counts as inactive or inconclusive.

CCCCCn1nc(C)c(/C=N\NC(=O)c2cc(C)oc2C)c1C	Cycloheximide cs 18, Shiga inhibitor 44
CN(C)c1ccc(CC(=O)N2CCCC(c3cc(C(=O)Nc4ccc(F)c(Cl)c4)no3)C2)cc1 (configuration not stated)	none (no result: NS1 inh, SARS PLpro yeast, LmPK inhibitor, Cycloheximide cs, Shiga inhibitor)
N/C(=N/OC(=O)c1cccc([N+](=O)[O-])c1)c1cccc([N+](=O)[O-])c1	none
CCOC(=O)N1CCN(C(=O)c2ccc3nc(N4CCC(C)CC4)sc3c2)CC1	Cycloheximide cs 24, Shiga inhibitor 42
CCN(CC)C(=O)CSc1nnc(-c2ccco2)o1	Cycloheximide cs 23, Shiga inhibitor 47
Cc1ccc(-c2nc(NC(=O)CSc3nnc(C)s3)ns2)cc1	Cycloheximide cs 23, Shiga inhibitor 77
Cc1cnc(NC(=O)CSc2ccccc2)s1	Cycloheximide cs 30.0
Oc1c(Cl)cc(Cl)cc1C1=NNC(c2ccc(Cl)cc2)C1 (configuration not stated)	Cycloheximide cs 31, Shiga inhibitor 73 (no result: NS1 inh)
O=C1NC(Cc2ccccc2)c2nc3ccc(F)cc3c(=O)n2-c2cc3ccccc3cc21 (configuration not stated)	none (no result: NS1 inh, SARS PLpro yeast, LmPK inhibitor, Cycloheximide cs, Shiga inhibitor)
O=C(CCSc1ccccc1)N1CCCC1	Cycloheximide cs 46, Shiga inhibitor 79
O=[N+]([O-])c1ncccc1OCc1ccc(-c2ccccc2)cc1	Cycloheximide cs 19
Cc1ccc2[nH]c3c(=O)n(CC(=O)N4CCCCC4)ncc3c2c1	none (no result: NS1 inh, SARS PLpro yeast, LmPK inhibitor, Cycloheximide cs, Shiga inhibitor)
Cn1cc(Cl)c(C(=O)Nc2nccs2)n1	Cycloheximide cs 40.4, Shiga inhibitor 71.1
Cc1ccc(NC(=O)Nc2cc(C)on2)cc1	Cycloheximide cs 47.5, Shiga inhibitor 75.3 (no result: NS1 inh)
CC(C)c1ccc(/C=N/NC(=O)c2cccc(Cl)c2)cc1	Cycloheximide cs 49, Shiga inhibitor active
CCN(CC)c1cc(C)c2cc(NC(=O)/C=C/c3ccccc3Cl)ccc2n1	none (no result: NS1 inh, SARS PLpro yeast, LmPK inhibitor, Cycloheximide cs, Shiga inhibitor)
O=C(COC(=O)c1cc(-c2ccccc2)nc2ccccc12)c1ccc(Br)cc1	none (no result: NS1 inh, SARS PLpro yeast, LmPK inhibitor, Cycloheximide cs, Shiga inhibitor)
COc1ccc(C(=O)/C(=C/c2cccs2)c2nc3ccccc3o2)cc1	Cycloheximide cs 43, Shiga inhibitor 93
Cc1c(Cl)cccc1NC(=O)c1cc(C2CC2)on1	Cycloheximide cs 35, Shiga inhibitor 102
C/C(CC(=O)Nc1c(C)cc(C)cc1C)=N\NC(=O)OC(C)(C)C	Cycloheximide cs 25, Shiga inhibitor 79
COc1cccc(NC(=O)/C(C#N)=C\c2cn(Cc3ccc(Cl)cc3)c3ccccc23)c1	none (no result: NS1 inh, SARS PLpro yeast, LmPK inhibitor, Cycloheximide cs, Shiga inhibitor)
O=[N+]([O-])c1ccccc1/C=N/NC1=NCCCCC1	Cycloheximide cs 77, Shiga inhibitor 43
CC(Oc1ccccc1F)C(=O)NC1CCS(=O)(=O)C1 (configuration not stated)	none
CCc1ccc(C(=O)Nc2nc3ccccc3[nH]2)cc1	LmPK inhibitor inconclusive
COc1ccc(S(=O)(=O)N2CCCCC2)cc1NC(=O)c1ccc([N+](=O)[O-])o1	Cycloheximide cs 23, Shiga inhibitor 44 (no result: NS1 inh)
COc1ccc(-n2c(C)c(C(C)=O)c(C(C)=O)c2C)cc1	none
c1coc(-c2nc3nc4ccccc4nc3n2CC2CCCO2)c1 (configuration not stated)	none
CCCN1CN(Cc2ccco2)c2nc3ccccc3n2C1	Cycloheximide cs 36
O=C(Cc1ccccc1)Nc1cccc(-c2nc3ncccc3o2)c1	none
c1ccc(-c2csc(Cc3nnc4n3CCCCC4)n2)cc1	none
CC(=O)c1ccc(Nc2ncnc3c2oc2ccccc23)cc1	NS1 inh inconclusive, Cycloheximide cs 57, Shiga inhibitor 66
CC(Cc1cccnc1)NC(=O)c1cc(COc2c(F)cccc2F)on1 (configuration not stated)	none
CCCOc1ccc(N/C=C/C(=O)c2ccc(OC)c(OC)c2)cc1	none
C(=N\NC1=Nc2cccc3cccc1c23)/c1cccnc1	Cycloheximide cs 40.0, Shiga inhibitor 72.2 (no result: NS1 inh)
Cc1ccc(NC(=O)c2ccc3c(c2)nnn3C)cc1	Shiga inhibitor 35
COc1ccc(C(=O)N2[C@@H](C(C)C)COc3cc(Br)ccc3S2(=O)=O)cc1	none (no result: NS1 inh, SARS PLpro yeast, LmPK inhibitor, Cycloheximide cs, Shiga inhibitor)
S=C(NCc1ccco1)N1CCN(Cc2ccco2)CC1	none
COc1ccc(OC)c(/C=C2\SC(N3CCCCC3)=NC2=O)c1	none
CCOC(=O)Cc1ccc(NCc2ccc(Cl)cc2)cc1	none (no result: NS1 inh)
CCCCNS(=O)(=O)c1ccc2nc(-c3cccnc3)cc(C(=O)NCC(OC)OC)c2c1	none
COc1cc(NC(=O)CN2CCN(C(=O)c3ccco3)CC2)c(C)cc1[N+](=O)[O-]	none (no result: NS1 inh, SARS PLpro yeast, LmPK inhibitor, Cycloheximide cs, Shiga inhibitor)
Cc1ccc(C(=O)Nc2nc3ccccc3s2)s1	Cycloheximide cs 52
COc1ccc(/C=N/NC(=O)c2ccoc2C)cc1O	LmPK inhibitor inconclusive, Cycloheximide cs 57.7, Shiga inhibitor 57.3
